# In all, about 69,000 compounds went through this assay and about 1,000 (1.4%) showed an effect of 50% or more. This excerpt belongs to a sample that is enriched for strong results.
# Test system: Leishmania donovani
# Assay: Leishmania intramacrophage assay
# Type: functional, organism-based
# Parameters: scale not given: in the data most compounds retested in dose-response had high values
smiles,measurement,setting,value
O=C(c1ccc[nH]1)N1CCc2ccc(S(=O)(=O)N3CCOCC3)cc2C1,Percent Effect,"30.3 µM, […]",-1.46%
O=C(c1cc[nH]n1)N1CCc2ccc(S(=O)(=O)N3CCOCC3)cc2C1,Percent Effect,"30.3 µM, […]",52.38%
O=C(c1ccc[nH]1)N1CCc2cc(S(=O)(=O)N3CCOCC3)ccc2C1,Percent Effect,"30.3 µM, […]",17.1%
c1cncc(-c2nc3c(c(NCC4(c5ccncc5)CC4)n2)CCC3)c1,Percent Effect,"30.3 µM, […]",33.94%
Cl.NC1CCc2nc(-c3cccnc3)nc(Nc3ccc(F)cc3)c2C1 (stereo not given),Percent Effect,"30.3 µM, […]",94.83%
CN(CC1CCCO1)c1nc(-c2cccnc2)nc2c1CCNCC2 (stereo not given),Percent Effect,"30.3 µM, […]",34.58%
CC(O)CNc1nc(-c2cccnc2)nc2c1CCC2 (stereo not given),Percent Effect,"30.3 µM, […]",13.01%
CCc1noc(CNc2nc(-c3cccnc3)nc3c2CCNCC3)n1,Percent Effect,"30.3 µM, […]",27.11%
CNS(=O)(=O)CC(=O)NC(C)Cc1ccc(-c2ccccc2)cc1 (stereo not given),Percent Effect,"30.3 µM, […]",32.54%
CN(CCN(C)S(=O)(=O)CC1CCOCC1)c1ccccc1,Percent Effect,"30.3 µM, […]",4.21%
Fc1ccccc1NCc1nc2n(n1)CCCCC2,Percent Effect,"30.3 µM, […]",-12.91%
O=C(Nc1ccccc1)C1=CC2(CCNCC2)c2ccccc21,Percent Effect,"30 µM, 30.03 µM",52.55%
CC(=O)N1CCC2(C=C(C(=O)NC3CC3)c3ccccc32)CC1,Percent Effect,"30.3 µM, […]",1.849%
O=C(C1=CC2(CCNCC2)c2ccccc21)N1CCCC1,Percent Effect,"30 µM, 30.03 µM",-18.75%
Cc1nn(CCn2ccnc2-c2cc3n(n2)CCCNC3)c(C)c1Cl,Percent Effect,"30 µM, 30.03 µM",27.54%
COc1ccc(CN2CCCCCC2c2cccs2)c(OC)c1 (stereo not given),Percent Effect,"30.3 µM, […]",16.39%
Cc1nc(C2CCCN(C(=O)c3cc(-c4ccccc4)[nH]n3)C2)no1 (stereo not given),Percent Effect,"30.3 µM, […]",9.064%
CC(C)CCN1CC2(CCN(C(=O)C3(C)CCCCO3)CC2)OC1=O (stereo not given),Percent Effect,"30.3 µM, […]",6.725%
COc1ccc(C2=Nn3c(CCN)nnc3-c3ccccc3C2)cc1,Percent Effect,"30.3 µM, […]",89.23%
COc1ccc(C2=Nn3c(CN)nnc3-c3ccccc3C2)cc1,Percent Effect,"30.3 µM, […]",36.2%
COc1ccc(C2=Nn3c(CCCN)nnc3-c3ccccc3C2)cc1,Percent Effect,"30.3 µM, […]",30.64%
CC(=O)N1CCc2c(nc(N(C)C)nc2NCCCn2ccnc2)C1,Percent Effect,"30.3 µM, […]",-10.69%
CN(C)CCN1C[C@@H]2CN(C(=O)C3CCOC3)C[C@@H]2C1=O.O=C(O)C(F)(F)F (stereo not given in full),Percent Effect,"30.3 µM, […]",-26.31%
Cc1cc(C(=O)N2CCC3(CCC(=O)N(CC(N)=O)C3)CC2)ccc1O,Percent Effect,"30.3 µM, […]",11.98%
Cc1ccc(S(N)(=O)=O)cc1C(=O)NC1CCCN(C)C1 (stereo not given),Percent Effect,"30.3 µM, […]",17.05%
CC(=O)N1CCC(NC(=O)c2cc(S(N)(=O)=O)ccc2C)CC1,Percent Effect,"30.3 µM, […]",-1.924%
Cc1ccc(S(N)(=O)=O)cc1C(=O)NC1CCCC1,Percent Effect,"30.3 µM, […]",54.24%
CNC(=O)CN(C)C(=O)c1cc(Cl)c(Cl)n1C,Percent Effect,"30.3 µM, […]",1.638%
NC(=O)N1CCC(C(=O)NC2CCc3nccn3C2)CC1 (stereo not given),Percent Effect,"30.3 µM, […]",-91.03%
C=Cc1cccc(CN2CCCn3nc(CNS(C)(=O)=O)cc3C2)c1,Percent Effect,"30.3 µM, […]",8.14%
Fc1cnc(N2C[C@@H](OCC3CCOCC3)[C@H]3OCCC[C@H]32)nc1.O=C(O)C(F)(F)F,Percent Effect,"30.3 µM, […]",63.79%
Fc1cnc(N2CCO[C@H]3[C@H](OCC4CCOCC4)CC[C@@H]32)nc1.O=C(O)C(F)(F)F,Percent Effect,"30.3 µM, […]",42.92%
O=C(O)C(F)(F)F.c1cnc(N2CCO[C@H]3[C@H](OCC4CCOCC4)CC[C@@H]32)nc1,Percent Effect,"30.3 µM, […]",26.14%
N[C@@H]1CCN(Cc2ccccc2CS(=O)(=O)c2ccccc2)C[C@H]1O,Percent Effect,"30.3 µM, […]",11.27%
O=S(=O)(Cc1ccccc1CN1CC[C@H](CO)[C@H](O)C1)c1ccccc1,Percent Effect,"30.3 µM, […]",22.14%
NC1CCCCN(Cc2ccccc2CS(=O)(=O)c2ccccc2)C1 (stereo not given),Percent Effect,"30.3 µM, […]",64.11%
Cc1cnn(C2CN(Cc3nc(-c4ccccn4)no3)C2)c1,Percent Effect,30 µM,-31.22%
O=S(=O)(c1ccccc1)N1CCN(CCn2ccnc2)CC1,Percent Effect,"30 µM, 30.03 µM",0.5728%
Cc1ccc(S(=O)(=O)N2CCN(CCCn3ccnc3)CC2)cc1,Percent Effect,"30.3 µM, […]",3.879%
O=S(=O)(c1ccccc1)N1CCCN(CCCn2ccnc2)CC1,Percent Effect,"30 µM, 30.03 µM",52.87%
CCc1cc(=O)[nH]c2nnc(SCC(=O)NC(C)C)n12,Percent Effect,"30.3 µM, […]",-15.02%
COc1ccc(C(=O)N2CC[C@@]3(O)CCCC[C@H]3C2)cc1OC,Percent Effect,"30.3 µM, […]",15.68%
Cc1ccc2cc(C3(O)CCN(C(=O)CSC(C)C)CC3)ccc2n1,Percent Effect,"30.3 µM, […]",27.25%
Cc1nc(C2CCCNC2)nc2c1CCCN2Cc1ccccn1.Cl.Cl (stereo not given),Percent Effect,"30.3 µM, […]",30.18%
CNc1cc(-c2ccccc2CN)c2cc[nH]c2n1,Percent Effect,"30.3 µM, […]",31.34%
CNc1cc(-c2ccc(COCCN)cc2)c2cc[nH]c2n1,Percent Effect,"30.3 µM, […]",-14.52%
CNc1cc(-c2cccc(CN)c2)c2cc[nH]c2n1,Percent Effect,"30.3 µM, […]",52.08%
C=C(C)CN1CCC(C(=O)c2cc(F)ccc2F)CC1,Percent Effect,30 µM,41.7%
Cc1cccc2c1nc(CCO)n2-c1ccc(C(=O)N2CCOCC2)o1,Percent Effect,"30.3 µM, […]",26.23%
CC(=O)N1N=C(COc2ccc(C)cc2)OC1c1ccc(N(C)C)cc1 (stereo not given),Percent Effect,"30.3 µM, […]",54.92%
COc1ccc(C2OC(COc3ccc(C)cc3)=NN2C(C)=O)cc1 (stereo not given),Percent Effect,"30.3 µM, […]",8.051%
COCCNc1nc(N2CCOCC2)nc2nccnc12,Percent Effect,"30.3 µM, […]",21.04%
CC(C)=CCN1CCN(C(=O)C2CC2)CC1,Percent Effect,"30.3 µM, […]",-4.864%
COc1ccccc1CC(NC(=O)N1CCC[C@@H]1CO)C(C)C (stereo not given in full),Percent Effect,"30.3 µM, […]",9.914%
CN(C)C(=O)CCNC(=O)Nc1sc2ccccc2c1Cl,Percent Effect,"30.3 µM, […]",-8.505%
CS(=O)(=O)CCNC(=O)Nc1sc2ccccc2c1Cl,Percent Effect,"30.3 µM, […]",-48.56%
CN(C)CC(C)(O)CNC(=O)Nc1sc2ccccc2c1Cl (stereo not given),Percent Effect,"30.3 µM, […]",53.76%
CN(CC(=O)NC(Cc1ccsc1)c1cccnc1)Cc1cccnc1.Cl (stereo not given),Percent Effect,"30.3 µM, […]",2.46%
O=c1[nH]c2c(c(=O)n1C1CCCCC1)CCC2Nc1ccccc1Cl (stereo not given),Percent Effect,"30 µM, 30.03 µM",19.4%
CC(CNC(=O)c1cccc(-n2cccn2)n1)Cn1ccnc1 (stereo not given),Percent Effect,"30.3 µM, […]",11.75%
COCC(=O)NC[C@H]1CC[C@H](c2ccnc3ncnn32)CC1,Percent Effect,"30.3 µM, […]",23.66%
O=C(NC[C@H]1CC[C@H](c2ccnc3ncnn32)CC1)c1ccccn1,Percent Effect,"30.3 µM, […]",56.14%
O=C(NC[C@H]1CC[C@H](c2ccnc3ncnn32)CC1)C1CC1,Percent Effect,"30.3 µM, […]",16.97%
COc1ccc(OCc2noc(CN(C)C3CCS(=O)(=O)C3)n2)cc1 (stereo not given),Percent Effect,"30.3 µM, […]",17.47%
O=C(CC1=CCCCC1)Nc1ccc(CN2C(=O)CCC2=O)cc1,Percent Effect,"30.3 µM, […]",-19.22%
C[C@@H]1CN(C2CCN(c3ccccc3F)CC2)C[C@]1(C)O,Percent Effect,"30.3 µM, […]",31.62%
C[C@@H]1CN(C2CCN(c3ccccc3F)CC2)CC[C@]1(C)O,Percent Effect,"30.3 µM, […]",62.06%
CC(=O)N[C@@H]1CN(C2CCN(c3ccccc3F)CC2)C[C@H]1C(C)C,Percent Effect,"30.3 µM, […]",-2.556%
CCC(O)CN1CCN(C(=O)c2cccn2Cc2ccccc2)CC1 (stereo not given),Percent Effect,"30 µM, 30.03 µM",13.25%
Cn1cc(C(=O)N[C@H]2CN(Cc3nccs3)[C@@H]3CCCO[C@H]23)cn1.O=C(O)C(F)(F)F,Percent Effect,"30.3 µM, […]",15.38%
CC(NCc1ccncc1)c1cc2c(cc1Br)OCCO2 (stereo not given),Percent Effect,"30.3 µM, […]",16.23%
CC(NCc1cccc2c1OCCO2)c1cc2c(cc1Br)OCCO2 (stereo not given),Percent Effect,"30.3 µM, […]",73.82%
CC(NCc1ccccn1)c1cc2c(cc1Br)OCCO2 (stereo not given),Percent Effect,"30.3 µM, […]",16.93%
O=C(NCCNc1ncccn1)N1CCN(c2nccs2)CC1,Percent Effect,"30.3 µM, […]",13.95%
CS(=O)(=O)Cc1cc(F)ccc1NCc1nnsc1Cl,Percent Effect,"30.3 µM, […]",-4.772%
Cn1ccnc1CN1CCC2(COCCN(Cc3ccsc3)C2)C1 (stereo not given),Percent Effect,"30 µM, 30.03 µM",46.66%
Cn1ccnc1CN1CCC2(CC1)COCCN(c1ncccn1)C2,Percent Effect,"30.3 µM, […]",59.31%
Cn1ccnc1CN1CCC2(CC1)COCCN(S(C)(=O)=O)C2.O=C(O)C(F)(F)F,Percent Effect,"30.3 µM, […]",39.8%
NCC(=O)N1CCC2(CC1)CN(C(=O)Cc1ccc(Cl)cc1)CCO2,Percent Effect,"30.3 µM, […]",-4.476%
Cc1nccn1C1CCCN(C(=O)c2cccc(Cn3ccnc3)c2)C1 (stereo not given),Percent Effect,30 µM,43.46%
CCN(CCO)C[C@@H]1CN(C(=O)c2sc3ccccc3c2C)C[C@@H]1CO,Percent Effect,"30.3 µM, […]",-0.1561%
CN(CCC#N)C(=O)Cc1csc(-c2ncccn2)n1,Percent Effect,"30.3 µM, […]",54.73%
CN(CC1CC1)C(=O)Cc1csc(-c2ncccn2)n1,Percent Effect,"30.3 µM, […]",39.01%
COc1ccc(-c2nc(CC(=O)N(C)CCC#N)cs2)cc1OC,Percent Effect,"30.3 µM, […]",0.3942%
COCC1CCCCN1C(=O)c1cc(-c2cccc(OC)c2)n[nH]1 (stereo not given),Percent Effect,"30.3 µM, […]",-0.5575%
COCC(=O)NCCc1nc(N(C)C)ncc1-c1ccncc1,Percent Effect,"30.3 µM, […]",29.7%
Cn1cc(CN2CC[C@@H]3[C@@H]2CCN3C(=O)c2cccc(F)c2)cn1.O=C(O)C(F)(F)F,Percent Effect,"30.3 µM, […]",56.05%
Cn1cc(C(=O)N2CC[C@@H]3[C@@H]2CCN3Cc2cccc(F)c2)cn1.O=C(O)C(F)(F)F,Percent Effect,"30 µM, 30.03 µM",2.666%
Cn1cc(C(=O)N2CC[C@@H]3[C@@H]2CCN3Cc2ccccc2)cn1.O=C(O)C(F)(F)F,Percent Effect,"30.3 µM, […]",4.091%
Cc1oncc1C(=O)N1CC[C@H]2CO[C@H](CN3CCCC3)[C@H]2C1,Percent Effect,"30.3 µM, […]",5.899%
COc1c(CNC2CCc3c(Cl)cccc32)c(C)nn1C.Cl (stereo not given),Percent Effect,"30 µM, 30.03 µM",56.04%
COc1c(CNC2CCCOc3ccc(F)cc32)c(C)nn1C.Cl (stereo not given),Percent Effect,"30.3 µM, […]",19.28%
COc1c(CNC2CCc3cc(F)ccc32)c(C)nn1C.Cl (stereo not given),Percent Effect,"30 µM, 30.03 µM",46.26%
COc1c(CNC2CCOc3c(Cl)cccc32)c(C)nn1C.Cl (stereo not given),Percent Effect,"30.3 µM, […]",30.91%
COc1c(CNC2CCc3c(F)cccc32)c(C)nn1C.Cl (stereo not given),Percent Effect,30 µM,34.02%
COc1c(CNC2CCSc3ccc(F)cc32)c(C)nn1C.Cl (stereo not given),Percent Effect,"30 µM, 30.03 µM",60.68%
COc1ccc(F)c(CNC2CCCc3nc(N(C)C)ncc32)c1 (stereo not given),Percent Effect,"30.3 µM, […]",34.48%
O=C(c1ccc(Cl)cc1)N1CC2(CCNC2)OCc2ccccc21 (stereo not given),Percent Effect,"30.3 µM, […]",67.31%
O=C(c1ccccc1)N1CC2(CCNC2)OCc2ccccc21 (stereo not given),Percent Effect,"30.3 µM, […]",23.45%
O=C(C1CCCC1)N1CC2(CCNC2)OCc2ccccc21 (stereo not given),Percent Effect,"30.3 µM, […]",12.94%

# From ChEMBL document CHEMBL3988442, “University of Dundee, Small-Polar-MMV Screening Library” (2021)
